This note sets out measurements from PubChem BioAssay (Tox21).

Values joined by “and” are separate entries in the source; they are usually repeats but may differ in a detail not shown here. Equal values may be shown once. Unmarked numbers belong to inactive results. Records with an inconclusive call do not appear. Active and inactive are the calls of the source. Unless noted, calls come from the whole dose curve; as a rule, active = well fitted curve in the direction sought with a large enough effect in the repeat runs; inconclusive = weak or mixed curves; inactive = no such curve, though single readings can be large; an effect the other way counts as inactive or inconclusive.

Assay [1] in a line: qHTS assay to test for compound auto fluorescence at 535 nm (green) in HEK293 cells (AID 720680). (In general: In qHTS, concentration-response curves come from the screen itself.)
A short description of assay [2]: qHTS assay to test for compound auto fluorescence at 535 nm (green) in HEK293 cell free culture (AID 720682). An outline of the steps:
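Read-out: 485/535 nm fluorescence intensity, calibrated against fluorescein. Medium only (DMEM + 10% FBS, no cells); test compound or DMSO vehicle added by pintool before plate reading.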

Assay [3] can be described thus: qHTS assay to test for compound auto fluorescence at 590 nm (red) in HEK293 cell free culture (AID 720683). In a few lines:
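Cell-free wells of DMEM with 10% FBS received compound, and intrinsic fluorescence was read at excitation/emission 540/590 nm. Values expressed as equivalence to Rose Bengal sodium.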

Assay [4] can be described thus: qHTS assay to test for compound auto fluorescence at 590 nm (red) in HepG2 cell free culture (AID 720684). An outline of the steps: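 Compounds are added to culture medium (MEM, 10% FBS) lacking cells, then fluorescence is read at excitation 540 nm, emission 590 nm, with Rose Bengal sodium as the equivalency standard.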
Assay [5] is described as follows: qHTS assay to test for compound auto fluorescence at 460 nm (blue) in HepG2 cell free culture (AID 720685). In a few lines: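 Compound (23 nL) or DMSO pinned into cell-free MEM with 10% FBS; blue fluorescence read at 405/460 nm excitation/emission, expressed as auto-fluorescence equivalency to triamterene.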
Assay [6] is described as follows: qHTS assay to test for compound auto fluorescence at 535 nm (green) in HepG2 cell free culture (AID 720686).
Assay [7] can be described thus: qHTS assay to test for compound auto fluorescence at 460 nm (blue) in HepG2 cells (AID 720687). An outline of the steps: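 HepG2 cells in MEM with 10% FBS, attached overnight at 37 C, were exposed to compound or DMSO for 1 hr at 37 C, 5% CO2. Blue fluorescence was read at 405/460 nm, with triamterene as reference fluorophore.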
Assay [8] in a line: qHTS assay to identify small molecule antagonists of the glucocorticoid receptor (GR) signaling pathway - cell viability counter screen (AID 720693). Note: nearly all actives have a fitted effect of over 55% in size.
Assay [9] can be described thus: qHTS assay for identifying genotoxic compounds that show differential cytotoxicity against isogenic chicken DT40 cell lines with known DNA damage response pathways - wild type cell line (AID 743012). Note: nearly all actives have a fitted effect of over 60% in size. Note: potency is the fitted concentration of half-maximal effect. An outline of the steps:
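Wild-type DT40 cells (300/well) exposed to compounds for 40 hours at 37 C/5% CO2. Viability read by CellTiter-Glo luminescence after 30 min at room temperature.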

Assay [10] can be described thus: qHTS assay for identifying genotoxic compounds that show differential cytotoxicity against isogenic chicken DT40 cell lines with known DNA damage response pathways - Rev3 mutant cell line (AID 743014). Note: nearly all actives have a fitted effect of over 55% in size. Note: potency is the fitted concentration of half-maximal effect.
Assay [11] can be described thus: qHTS assay for identifying genotoxic compounds that show differential cytotoxicity against isogenic chicken DT40 cell lines with known DNA damage response pathways - Rad54/Ku70 mutant cell line (AID 743015). Note: nearly all actives have a fitted effect of over 60% in size. Note: potency is the fitted concentration of half-maximal effect.
Assay [12] in a line: qHTS assay to identify small molecule antagonists of the androgen receptor (AR) signaling pathway - cell viability counter screen (AID 743033; note: nearly all actives have a fitted effect of over 45% in size; note: potency is the fitted concentration of half-maximal effect).
Assay [13] in a line: qHTS assay to identify small molecule antagonists of the androgen receptor (AR) signaling pathway using the MDA cell line - cell viability counter screen (AID 743041; note: nearly all actives have a fitted effect of over 45% in size). In a few lines:
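Same-well cytotoxicity was assessed by CellTiter-Fluor in MDA-kb2 AR-luc cells after 16 h of compound treatment under R1881 agonism.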

Assay [14] in a line: qHTS assay to identify small molecule antagonists of the thyroid receptor (TR) signaling pathway - cell viability counter screen (AID 743064). Note: nearly all actives have a fitted effect of over 50% in size. Note: potency is the fitted concentration of half-maximal effect. In a few lines:
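GH3.TRE-Luc rat pituitary cells carrying a TRE-luciferase reporter were treated with compound plus 1 nM T3 (final) for 23.5 h at 37 °C. Viability was then read in the same wells by CellTiter-Fluor fluorescence after a further 30 min.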

In assay [15] the target is Glucocorticoid receptor (Homo sapiens) (UniProt P04150). The experiment in a line: qHTS assay to identify small molecule agonists of the glucocorticoid receptor (GR) signaling pathway (AID 720691; active = well fitted activation curve with a large enough effect in the signal ratio in the repeat runs, not every such curve was filed as active; the % refers to the signal ratio). An outline of the steps: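 GR-bla HeLa cells carrying a GRE-driven beta-lactamase reporter, exposed to compounds for 18 h at 37 C. Reporter activation read as fluorescence after 2 h with LiveBLAzer B/G FRET substrate at room temperature.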
Chain of Glucocorticoid receptor (Homo sapiens) (P04150 whole entry, looked up): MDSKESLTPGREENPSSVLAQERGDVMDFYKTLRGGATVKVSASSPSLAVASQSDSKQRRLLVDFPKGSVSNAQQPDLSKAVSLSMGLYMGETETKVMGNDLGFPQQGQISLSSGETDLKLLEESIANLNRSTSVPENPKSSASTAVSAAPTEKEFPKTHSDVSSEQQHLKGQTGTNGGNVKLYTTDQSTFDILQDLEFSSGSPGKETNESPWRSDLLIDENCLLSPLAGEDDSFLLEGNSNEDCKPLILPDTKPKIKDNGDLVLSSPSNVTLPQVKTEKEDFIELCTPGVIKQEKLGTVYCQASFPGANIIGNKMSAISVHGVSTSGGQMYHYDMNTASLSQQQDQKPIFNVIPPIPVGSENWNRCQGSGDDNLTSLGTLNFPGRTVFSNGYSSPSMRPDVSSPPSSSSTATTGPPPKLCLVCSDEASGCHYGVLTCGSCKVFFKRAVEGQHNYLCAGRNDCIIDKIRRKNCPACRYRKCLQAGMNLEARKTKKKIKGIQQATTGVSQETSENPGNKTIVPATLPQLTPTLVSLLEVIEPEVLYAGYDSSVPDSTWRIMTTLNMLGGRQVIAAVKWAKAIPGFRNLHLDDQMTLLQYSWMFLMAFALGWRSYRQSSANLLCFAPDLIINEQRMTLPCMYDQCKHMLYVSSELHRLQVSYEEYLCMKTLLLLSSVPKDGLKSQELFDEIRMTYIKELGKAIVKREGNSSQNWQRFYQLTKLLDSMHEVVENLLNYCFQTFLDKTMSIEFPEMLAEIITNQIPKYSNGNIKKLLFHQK

Assay [16] shares this target. In words: qHTS assay to identify small molecule antagonists of the glucocorticoid receptor (GR) signaling pathway (AID 720692; active = well fitted inhibition curve with a large enough effect in the signal ratio in the repeat runs, not every such curve was filed as active; the % refers to the signal ratio). In a few lines: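 GR-bla HeLa cells carrying a GRE-driven beta-lactamase reporter received compound after 4 h plating, then dexamethasone (5 nM final). After 18 h at 37C, the FRET substrate was loaded for 2 h at room temperature and fluorescence read.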

The target in assay [17] is Androgen receptor (Homo sapiens) (UniProt P10275). In words: qHTS assay to identify small molecule agonists of the androgen receptor (AR) signaling pathway using the MDA cell line (AID 743040; note: nearly all actives have a fitted effect of over 20% in size). An outline of the steps:
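Human breast carcinoma MDA-kb2 reporter cells (MMTV-luc, AR/GR elements) were treated for 16 h at 37C in 0% CO2 following a 5 h settling period. Signal was quantified by ONE-Glo luminescence.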

Assay [18] has the same target. In words: qHTS assay to identify small molecule antagonists of the androgen receptor (AR) signaling pathway using the MDA cell line (AID 743042; note: nearly all actives have a fitted effect of over 55% in size; note: potency is the fitted concentration of half-maximal effect). An outline of the steps: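 MDA-kb2 breast carcinoma cells carrying MMTV-luciferase (AR/GR responsive) were co-treated with compounds and the agonist R1881 for 16 h at 37C. Inhibition read as ONE-Glo luminescence; CellTiter-Fluor fluorescence measured in parallel for cytotoxicity.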

For assay [19] the target is unchanged. In words: qHTS assay to identify small molecule agonists of the androgen receptor (AR) signaling pathway (AID 743036; active = well fitted activation curve with a large enough effect in the signal ratio in the repeat runs, with a control signal flat, not every such curve was filed as active; the % refers to the signal ratio). An outline of the steps:
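HEK293 cells stably carrying a UAS-driven beta-lactamase reporter (GeneBLAzer AR-UAS-bla-GripTite) were plated at 2,000 cells/well, rested 4 h at 37C, then exposed to compounds in DMSO for 16 h. LiveBLAzer B/G FRET substrate was added for 2 h at room temperature; fluorescence read.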
% is set by controls: 0 for no effect and ±100 for the full control effect.

Chain of Androgen receptor (Homo sapiens) (P10275 whole entry, looked up): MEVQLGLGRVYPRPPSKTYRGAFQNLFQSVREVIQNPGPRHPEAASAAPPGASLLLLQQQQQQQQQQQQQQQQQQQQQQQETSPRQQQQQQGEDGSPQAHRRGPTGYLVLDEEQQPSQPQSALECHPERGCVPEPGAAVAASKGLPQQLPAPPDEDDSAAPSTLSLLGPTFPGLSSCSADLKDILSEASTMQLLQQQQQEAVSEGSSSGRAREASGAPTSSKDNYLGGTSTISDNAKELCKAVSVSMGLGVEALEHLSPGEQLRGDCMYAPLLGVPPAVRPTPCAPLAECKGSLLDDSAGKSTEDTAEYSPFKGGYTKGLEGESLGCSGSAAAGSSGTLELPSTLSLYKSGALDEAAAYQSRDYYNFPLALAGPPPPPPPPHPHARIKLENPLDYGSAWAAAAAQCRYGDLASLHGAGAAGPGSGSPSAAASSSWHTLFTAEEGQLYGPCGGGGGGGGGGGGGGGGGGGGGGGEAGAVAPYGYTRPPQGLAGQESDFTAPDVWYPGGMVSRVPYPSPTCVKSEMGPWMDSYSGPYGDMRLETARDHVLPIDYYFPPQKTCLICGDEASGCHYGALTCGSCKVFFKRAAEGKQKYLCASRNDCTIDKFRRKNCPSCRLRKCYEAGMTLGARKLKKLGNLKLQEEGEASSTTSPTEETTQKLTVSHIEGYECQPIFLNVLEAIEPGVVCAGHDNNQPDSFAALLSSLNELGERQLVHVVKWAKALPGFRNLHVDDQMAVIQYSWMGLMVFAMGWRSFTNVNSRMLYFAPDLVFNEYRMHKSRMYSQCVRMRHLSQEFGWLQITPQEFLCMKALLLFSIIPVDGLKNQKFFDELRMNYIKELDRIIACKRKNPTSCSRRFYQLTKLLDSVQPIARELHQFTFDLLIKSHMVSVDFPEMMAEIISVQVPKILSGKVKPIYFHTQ

Consider `COC(=O)[C@@H]1CC2=CC(=O)CC[C@]2(C)[C@@]23O[C@@H]2C[C@@]2(C)[C@@H](CC[C@@]24CCC(=O)O4)[C@H]13`, for which the result in [1], in assay [2], in assay [3], in assay [4] and in assay [6] was inactive. Further, the Potency result in assay [5], in [7], in assay [8], in assay [9], in assay [10] and in assay [11] was “inactive” each time. The Potency entry in assay [12], in assay [13] and in [14] was “inactive” in each case.

Regarding `Cc1nc2ccccn2c(=O)c1CCN1CCC(C(=O)c2ccc(F)cc2)CC1`, the molecule was called inactive in assay [1], in assay [2], in assay [3], in assay [4] and in [6]. The Potency result in assay [5], in [7], in assay [15], in assay [8], in assay [10] and in assay [12] was “inactive” each time. In addition, the Potency result in [13] and in assay [14] was “inactive” throughout.

For the molecule `Nc1ccc(C(=O)OCCCOC(=O)c2ccc(N)cc2)cc1`, the outcome in [1], in assay [2], in assay [3], in [4] and in [6] was inactive. Besides, the Potency entry in assay [5], in [7], in assay [15], in assay [16], in assay [8] and in [12] was “inactive” each time. The Potency entry in assay [14] is “inactive”.

Regarding `CCCCC/C(=C\c1ccccc1)CO`, the call in [1], in assay [3], in assay [4] and in assay [6] was inactive. Also, the Potency result in [5], in assay [7], in assay [8] and in assay [13] was “inactive” each time. In [14], the Potency was 48 µM (active).

For the molecule `CCn1cc(C(=O)O)c(=O)c2cc(F)c(N3CCNCC3)nc21`, the fluorescence, % of fluorescein in [1] was -0.0016% [at 18.6 µM]. The fluorescence, % of fluorescent control was -0.252% [at 18.6 µM] in assay [3], -0.0969% [at 18.6 µM] in assay [5] and -0.0048% [at 18.6 µM] in assay [7]. The fluorescence, % of Rose Bengal in [4] was -0.483% [at 18.6 µM]. In addition, the fluorescence, % of fluorescein control in assay [6] is -0.0379% [at 18.6 µM]. The Potency entry in assay [8], in assay [9], in assay [10], in [11], in [12] and in [14] was “inactive” each time.

Consider `CCOC(=O)[C@@H](C)Oc1ccc(Oc2nc3ccc(Cl)cc3o2)cc1`, for which the outcome in [1], in assay [2], in [3], in [4] and in assay [6] was inactive. Besides, the Potency entry in [5], in [7], in assay [15], in assay [8], in assay [12] and in assay [17] was “inactive” each time. Besides, the Potency entry in assay [13], in [18] and in assay [14] was “inactive” throughout. Moreover, the Potency in assay [9] was 68.6 µM (active); in assay [11], 61.1 µM (active).

As for `CN(C(=O)C(Cl)Cl)c1ccc(OC(=O)c2ccco2)cc1`, the molecule was called inactive in [1], in [2], in assay [3], in assay [4] and in [6]. The Potency result in [5], in [7], in assay [15], in assay [16], in [8] and in assay [12] was “inactive” throughout. Further, the Potency entry in [17], in assay [13] and in [18] was “inactive” each time. The Potency in [9] was 26.6 µM (active).

As for `CC(C)(C)CC(C)(C)c1ccc(OCCO)cc1`, the molecule was classed as inactive in [1], in assay [2], in assay [3], in assay [4] and in [6]. Further, the Potency entry in assay [5], in [7], in assay [15], in assay [8], in assay [19] and in assay [17] was “inactive” in each case. Further, the Potency in assay [9] was 3.76 µM (active) and 13.6 µM (active); in assay [10] it was 6.68 µM (active) and 7.65 µM (active); in assay [11], 5.96 µM (active) and 9.63 µM (active); in assay [12], 21.8 µM (active); in assay [18], 11.9 µM (active) and 9.63 µM (active); in assay [14] it was 11.9 µM (active) and 60.8 µM (active).

In the case of `CC1(C)C(=O)N(Br)C(=O)N1Cl`, the molecule was classed as inactive in [1], in assay [2], in assay [3], in assay [4] and in [6]. For the same molecule, the Potency entry in assay [5], in assay [7], in assay [8], in assay [12] and in [13] was “inactive” throughout. The Potency in assay [9] and in assay [10] was 61.1 µM (active) throughout.

Regarding `CC1=NN(c2ccc(C(=O)O)cc2)C(=O)C1`, the molecule was classed as inactive in [1], in assay [2], in assay [3], in [4] and in assay [6]. Also, the Potency entry in [5], in [7], in assay [8], in assay [9], in assay [10] and in assay [11] was “inactive” each time. In addition, the Potency result in assay [12], in assay [17], in [13], in assay [18] and in assay [14] was “inactive” throughout.

For the molecule `CCN(Cc1cccc(S(=O)(=O)O)c1)c1ccc(C(=C2C=CC(=[N+](CC)Cc3cccc(S(=O)(=O)[O-])c3)C=C2)c2ccccc2)cc1`, the molecule was classed as inactive in assay [1], in assay [2], in [3], in [4] and in assay [6]. The Potency entry in assay [5], in assay [7], in assay [8], in assay [9], in assay [10] and in [11] was “inactive” in each case. The Potency entry in assay [12], in assay [13] and in assay [14] was “inactive” throughout.
